According to the supplement of paper PMC12350171:
Where a name gives a salt, the structure may show the parent alone. Values without a mark were called inactive.

Legend:
Conditions in all cases: 20 µM
[1] = system: P. vulgatus RND KO; assay: growth AUC normalised to DMSO control (median) (fraction of control); higher = less growth inhibition, active = hit call of the paper
Method in brief: (§1)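 In 96-well plates of mGAM seeded at OD578 0.01, strains that had been passaged twice overnight without oxygen were exposed to approved-drug library compounds at 20 μM with 1% DMSO. Hourly OD578 readings were taken for 24 h in an anaerobic incubator. The trapezoidal-rule area under the curve, with curves truncated at entry into stationary phase, was expressed relative to same-plate vehicle wells as the median of three biological replicates.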

[2] = system: P. vulgatus WT; assay: as above
Method in brief: as §1

[3] = system: S. enterica typhimurium WT; assay: as above
Method in brief: as §1

[4] = system: S. enterica typhimurium tolC KO; assay: as above
Method in brief: as §1

[5] = system: Haemophilus parainfluenzae; assay: growth AUC normalised to DMSO control (fraction of control); higher = less growth inhibition, active = hit call of the paper
Method in brief: (§2)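 For the AUC endpoint, growth curves were integrated by the trapezoidal rule up to the exponential-to-stationary transition and normalised to DMSO controls on the same plate. The curves came from OD578 readings taken hourly for 24 h, in three biological replicates. Pathogens had been passaged anaerobically twice and inoculated at an OD578 of 0.01 into pre-reduced mGAM plates carrying 20 μM compound and 1% DMSO, sealed with breathable membranes. Medium for Haemophilus parainfluenzae also contained hemin and NAD.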

[6] = system: Salmonella enterica typhimurium; assay: as above
Method in brief: as §2

[7] = system: Shigella flexneri; assay: as above
Method in brief: as §2

[8] = system: Vibrio cholerae; assay: as above
Method in brief: as §2

[9] = system: Yersinia pseudotuberculosis; assay: as above
Method in brief: as §2
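For growth AUC normalised to DMSO control (median) in this document: active when median AUC fell below 0.1.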

| Structure (SMILES) | growth AUC normalised to DMSO control [1] | growth AUC normalised to DMSO control [2] | growth AUC normalised to DMSO control [3] | growth AUC normalised to DMSO control [4] | growth AUC normalised to DMSO control [5] | growth AUC normalised to DMSO control [6] | growth AUC normalised to DMSO control [7] | growth AUC normalised to DMSO control [8] | growth AUC normalised to DMSO control [9] |
| --- | --- | --- | --- | --- | --- | --- | --- | --- | --- |
| NC(=O)OCCCc1ccccc1 [Phenprobamate] | 1.01 | 1.02 | 0.989 | 0.991 |  |  |  |  |  |
| CC[C@@H](C(=O)[C@@H](C)[C@@H](O)[C@H](C)[C@@H]1O[C@@H]([C@@H](CC)C(=O)O)CC[C@@H]1C)[C@H]1O[C@]2(C=C[C@@H](O)[C@]3(CC[C@@](C)([C@H]4CC[C@](O)(CC)[C@H](C)O4)O3)O2)[C@H](C)C[C@@H]1C [Salinomycin sodium] | 0.00978 (active) | 0.00987 (active) | 1.01 | 0.781 |  |  |  |  |  |
| CC(C)=CC1C(C(=O)OCc2cccc(Oc3ccccc3)c2)C1(C)C (configuration not stated) [Phenothrin] | 1.01 | 1.01 | 0.998 | 1.01 |  |  |  |  |  |
| CC[C@@]1([C@@H]2O[C@@H]([C@H]3O[C@@](O)(CO)[C@H](C)C[C@@H]3C)C[C@@H]2C)CC[C@H]([C@]2(C)CC[C@]3(C[C@H](O)[C@@H](C)[C@@H]([C@@H](C)[C@@H](OC)[C@H](C)C(=O)O)O3)O2)O1 [Monensin sodium salt] | 0.261 | 0.305 | 1 | 0.856 |  |  |  |  |  |
| CC(NC(C)(C)C)C(=O)c1cccc(Cl)c1 (configuration not stated) [Bupropion hydrochloride] | 1.03 | 1.03 | 0.996 | 1 | 1.01 | 1 | 1.05 | 1.05 | 1.01 |
| CC(=O)NC1CCSC1=O (configuration not stated) [Citiolone] | 1.03 | 1.04 | 1 | 1.01 | 1.03 | 1.01 | 1 | 1.03 | 0.985 |
| C=CC[C@]1(O)CC[C@H]2[C@@H]3CCC4=CCCC[C@@H]4[C@H]3CC[C@@]21C [Allylestrenol] | 0.959 | 0.925 | 1.02 | 1.01 |  |  |  |  |  |
| COc1cccc(C2(O)CCCCC2CN(C)C)c1 (configuration not stated) [Tramadol hydrochloride] | 0.988 | 0.989 | 0.986 | 0.986 | 0.971 | 0.98 | 0.992 | 0.983 | 0.994 |
| C=C(C)[C@@H]1[C@H]2OC(=O)[C@@H]1[C@]1(O)C[C@H]3O[C@]34C(=O)O[C@H]2[C@]14C [Picrotoxinin] | 1.03 | 1.03 | 1.02 | 1.02 | 1 | 1 | 0.96 | 1 | 0.997 |
| Oc1ccc(Cl)cc1Cc1cc(Cl)ccc1O [Dichlorophen] | 0.641 | 0.442 | 0.915 | 0.00799 (active) |  |  |  |  |  |
| CC(=O)OCC1=C(C(=O)O)N2C(=O)[C@@H](N)[C@H]2SC1 [Cephalosporanic acid, 7-amino] | 0.0227 (active) | 0.0158 (active) | 1 | 0.983 | 0.942 | 0.999 | 0.987 | 0.968 | 0.99 |
| O=c1c2ccccc2[se]n1-c1ccccc1 [Ebselen] | 1.04 | 1.02 | 1.02 | 0.971 | 0.874 | 0.987 | 1.03 | 0.999 | 0.974 |
| O=C(O[C@H]1C[N+]2(CCCOc3ccccc3)CCC1CC2)C(O)(c1cccs1)c1cccs1 [Aclidinium bromide] | 1 | 1 | 1.01 | 1 |  |  |  |  |  |
| Nc1nc(N)nc(NC2CC2)n1 [Cyromazine] | 0.998 | 1.01 | 1 | 0.988 |  |  |  |  |  |
| c1ccc2c(c1)Nc1ccccc1S2 [Phenothiazine] | 1.01 | 1.01 | 0.972 | 0.945 |  |  |  |  |  |
| COC[C@@H](NC(C)=O)C(=O)NCc1ccccc1 [Lacosamide] | 0.998 | 1 | 0.987 | 1 |  |  |  |  |  |
| CC(C)(C)NCC(O)c1ccccc1Cl (configuration not stated) [Tulobuterol Hydrochloride] | 1.01 | 1 | 0.995 | 0.989 |  |  |  |  |  |
| CC[C@@H](C(N)=O)N1CCCC1=O [Levetiracetam] | 1.01 | 1.03 | 1.01 | 1 | 1.04 | 1.01 | 1.03 | 1.05 | 1.01 |
| CN1C(=O)COc2c(C(=O)NC3CN4CCC3CC4)cc(Cl)cc21 (configuration not stated) [Azasetron hydrochloride] | 1.02 | 1.04 | 1.01 | 1.01 |  |  |  |  |  |

| Structure (SMILES) | growth AUC normalised to DMSO control [1] | growth AUC normalised to DMSO control [2] | growth AUC normalised to DMSO control [3] | growth AUC normalised to DMSO control [4] | growth AUC normalised to DMSO control [5] | growth AUC normalised to DMSO control [6] | growth AUC normalised to DMSO control [7] | growth AUC normalised to DMSO control [8] | growth AUC normalised to DMSO control [9] |
| --- | --- | --- | --- | --- | --- | --- | --- | --- | --- |
| Nc1ccncc1 [Dalfampridine] | 1 | 1.03 | 1.02 | 0.995 |  |  |  |  |  |
| CC(N)C(O)c1ccccc1 (configuration not stated) [Phenylpropanolamine hydrochloride] | 1.03 | 1.02 | 1.01 | 1.01 | 1.07 |  | 1.03 | 1.01 | 0.972 |
| NCC1(CC(=O)O)CCCCC1 [Gabapentin] | 1.04 | 1.04 | 1.01 | 1.01 | 0.891 | 1.01 | 1.05 | 1.03 | 1.01 |
| N#Cc1nn(-c2c(Cl)cc(C(F)(F)F)cc2Cl)c(N)c1[S+]([O-])C(F)(F)F (configuration not stated) [Fipronil] | 0.985 | 0.906 | 1.01 | 0.903 |  |  |  |  |  |
| CCOC(=O)c1cncn1[C@H](C)c1ccccc1 [Etomidate] | 1.07 | 1.1 | 1 | 0.978 | 1.02 | 1.01 | 1 | 1.03 | 0.984 |
| C[C@]12CC[C@H](O)CC1=CC[C@@H]1[C@@H]2CC[C@]2(C)C(=O)CC[C@@H]12 [Prasterone] | 0.995 | 0.994 | 1.01 | 0.942 |  |  |  |  |  |
| CCCCCC[C@H]1C(=O)O[C@H](C)[C@H](NC(=O)c2cccc(NC=O)c2O)C(=O)O[C@@H](C)[C@@H]1OC(=O)CC(C)C [Antimycin A] | 1.03 | 1.05 | 1.01 | 1.01 |  |  |  |  |  |
| NC(=O)CN1CC(O)CC1=O (configuration not stated) [Oxiracetam] | 1.02 | 1.03 | 1 | 0.955 |  |  |  |  |  |
| CN1[C@@H]2CC[C@H]1C[C@@H](OC(=O)[C@H](CO)c1ccccc1)C2 [(L) Hyoscyamine] | 1 | 1 | 1.01 | 1 | 0.945 | 0.983 | 1.04 | 1.05 | 1.01 |
| C[C@]12CC[C@@H]3c4ccc(OC(=O)N(CCCl)CCCl)cc4CC[C@H]3[C@@H]1CC[C@@H]2O [Estramustine] | 0.982 | 0.984 | 1 | 0.968 |  |  |  |  |  |
| Cc1cccc(C)c1NC(=O)CN1CCCC1=O [Nefiracetam] | 1.01 | 1.01 | 1 | 1 |  |  |  |  |  |
| CCC(COC(=O)c1cc(OC)c(OC)c(OC)c1)(c1ccccc1)N(C)C (configuration not stated) [Trimebutine] | 1 | 1.01 | 1 | 0.936 |  |  |  |  |  |
| CC(C)C[C@H](CN)CC(=O)O [Pregabalin] | 0.971 | 0.976 | 0.991 | 0.989 |  |  |  |  |  |
| C[C@]12C=CC(=O)C=C1CC[C@@H]1[C@@H]2CC[C@@]2(C)[C@H]1CC[C@]2(C)O [Methandrostenolone] | 0.996 | 0.998 | 1.01 | 0.982 |  |  |  |  |  |
| CC[N+]1(C)CCCC(OC(=O)C(O)(c2ccccc2)c2ccccc2)C1 (configuration not stated) [Pipenzolate bromide] | 1 | 1.02 | 1 | 0.999 | 0.996 | 0.993 | 0.977 | 0.998 | 1.01 |
| C[C@]12C/C(=C/O)C(=O)C[C@@H]1CC[C@@H]1[C@@H]2CC[C@@]2(C)[C@H]1CC[C@]2(C)O [Oxymetholone] | 0.918 | 1 | 1.01 | 0.956 |  |  |  |  |  |
| C=C[C@H]1CN2CC[C@H]1C[C@H]2[C@H](OC(=O)OCC)c1ccnc2ccc(OC)cc12 [Quinine ethyl carbonate] | 1.01 | 1 | 0.996 | 0.969 |  |  |  |  |  |
| CCN(CC)CCOC(=O)C(O)(c1ccccc1)c1ccccc1 [Benactyzine hydrochloride] | 0.979 | 0.997 | 1.01 | 1 |  |  |  |  |  |
